Test results as given in PubChem BioAssay AID1817 (Sanford-Burnham Center for Chemical Genomics, 2009).
Where “and” joins values, the source holds several entries; their conditions need not be identical. Identical values can stand only once. The whole screen tested about 290,000 compounds, of which about 50 (0.02%) were called active.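 How the source made its calls: active means displacement of at least 50% at 20 µM, with a fluorescence ratio check between 0.3 and a set limit; inactive means the rest.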 Many of the other results were omitted from the sample, so actives are more common in it than they were. Potency and affinity values are given separately.

molecular target: E3 ubiquitin-protein ligase SIAH1 (Homo sapiens) (UniProt Q8IUQ4); test: blockers of Siah-1 interaction with plectin peptide – biochemical, fluorescence polarization, rhodamine-plectin, uHTS, primary screen (AID 1817); conditions: Siah-1 / rhodamine-plectin peptide fluorescence polarization; at 20 µM; stronger effect = higher value;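 further: plate controls were Siah plus tracer with DMSO for no effect and tracer alone without Siah for full effect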
Sequence (Q8IUQ4 whole entry, looked up): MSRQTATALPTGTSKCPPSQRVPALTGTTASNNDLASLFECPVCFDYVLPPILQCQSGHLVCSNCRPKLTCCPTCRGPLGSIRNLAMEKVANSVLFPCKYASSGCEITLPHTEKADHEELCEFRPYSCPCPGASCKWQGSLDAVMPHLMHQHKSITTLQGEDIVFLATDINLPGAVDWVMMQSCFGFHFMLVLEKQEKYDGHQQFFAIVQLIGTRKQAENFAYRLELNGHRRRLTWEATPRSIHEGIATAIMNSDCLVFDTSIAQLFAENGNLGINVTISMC

Structure (SMILES)	displacement
COc1ccccc1N(CC(=O)NCCSc1ccc(Cl)cc1)S(C)(=O)=O	-0.3% (inactive)
COc1ccccc1NC(=O)CN(Cc1ccco1)C(=O)c1ccc(-n2nc(C)cc2C)cc1	-1.4% (inactive)
CCOC(=O)c1sc(=S)n(CC)c1N	-0.9% (inactive)
O=C(O)c1ccc(NS(=O)(=O)c2ccc(C(=O)Nc3ccccc3)cc2)cc1	-5.7% (inactive)
Cc1cc(CN(C)C(=O)CC2C(=O)NCCN2Cc2ccc(-c3ccccc3)cc2)on1 (stereo not given)	-0.5% (inactive)
CC(=O)Nc1ccc(N=Cc2c(O)c3ccccc3oc2=O)cc1	1.2% (inactive)
O=C(NCc1ccccn1)C1CCN(S(=O)(=O)N2CCCC2)CC1	3.2% (inactive)
C[C@@H](C[C@@H](O)[C@H](O)C(C)(C)O)[C@@H]1CC[C@]2(C)C3=CC[C@H]4C(C)(C)C(=O)CC[C@]4(C)[C@H]3CC[C@@]12C	2.8% (inactive)
Cc1ccc(C(=O)Nc2ccc(Oc3ccc(C(=O)O)c(C(=O)O)c3)cc2)cc1C	-3% (inactive)
CCOC(=O)c1[nH]c2ccccc2c1NC(=O)c1ccc(S(=O)(=O)N2CCCCC2)cc1	-3.4% (inactive)
COc1cccc(C(=O)N2CCN(Cc3ccccc3Br)CC2)c1	3.1% (inactive)
CCc1nnc(NS(=O)(=O)c2ccc(NC(=S)NC(=O)/C=C/c3ccc(OC)cc3)cc2)s1	51.9% (active)
COc1cc(OC)c(OC)cc1CN1CCCC(C(=O)c2sccc2C)C1 (stereo not given)	-6.6% (inactive)
O=c1[nH]c(-c2ccc3c(c2)OCO3)nc2c1sc(=S)n2-c1ccccc1	1.9% (inactive)
Cc1ccsc1/C=N/N=C/c1sccc1C	-9.3% (inactive)
O=S(=O)(c1ccc(Cl)cc1)N1CCN(C2CCN(Cc3ccccc3)CC2)CC1	3% (inactive)
CN(CCOc1ccccc1)S(=O)(=O)c1ccc2oc3ccccc3c2c1	2.8% (inactive)
C/C(=N\NC(=O)c1c(Cl)cnn1C)c1cccc(NC(=O)COc2ccccc2)c1	0.3% (inactive)
Cc1ccc(-n2nnc3c(=O)n(CC(=O)NCC4CCCO4)cnc32)cc1 (stereo not given)	-0.3% (inactive)
COc1cccc(C(C(=O)NC2CCCCC2)N(C(=O)c2cccs2)c2ccc3c(c2)OCO3)c1 (stereo not given)	-1% (inactive)

Structure (SMILES)	displacement
COc1ccc(OCC(O)CNC(=O)c2ccccc2C(=O)O)cc1 (stereo not given)	8.1% (inactive)
Cc1nc(N)sc1-c1csc(Nc2ccccn2)n1	-1.4% (inactive)
O=[N+]([O-])c1cc(Cc2ccccc2)cc(C=Nc2ccc(N3CCOCC3)cc2)c1O	50% (active)
CCc1nnc(NS(=O)(=O)c2ccc(NC(=S)NC(=O)/C=C/c3ccccc3)cc2)s1	11.7% (inactive)
Oc1ccc(Cl)cc1N=Nc1ccccc1	12.6% (inactive)
Cc1[nH]c2ccccc2c1CCNC(=O)c1ccc2c(c1[N+](=O)[O-])C(=O)c1ccccc1C2=O	22.7% (inactive)
CC1=C([N+](=O)[O-])C(c2ccccc2)NC(=O)N1 (stereo not given)	-5.5% (inactive)
Cc1ccc(S(=O)(=O)N2CCN(C(=O)c3cccs3)CC2)cc1C	-2% (inactive)
CC(C)(C)c1nnc(N/N=C/c2ccccc2)n(N)c1=O	51.9% (active)
Cc1oc2cc(O)ccc2c(=O)c1-c1ccccc1	8.8% (inactive)
CCCn1c(=O)c(C(=O)NCc2ccncc2)c(O)c2ccccc21	8.4% (inactive)
Cc1ccc(N(C)S(=O)(=O)c2cc3c(cc2C)NC(=O)CO3)cc1	-1% (inactive)
COc1ccc(-c2nc3c4ccccc4ccn3c2CN2CCOCC2)cc1OC	13.8% (inactive)
O=C(Nc1ccc(Nc2ccncc2)cc1)c1ccc(Nc2ccnc3ccc([N+](=O)[O-])cc23)cc1[N+](=O)[O-]	17.2% (inactive)
Cc1ccc(NC(=O)Nc2cnccn2)cc1	-0.7% (inactive)
COc1cccc(CNC(=O)C2CCCN(S(=O)(=O)c3c(C)n[nH]c3C)C2)c1 (stereo not given)	-0.6% (inactive)
CCc1nc(Cl)c(C#N)c2c1CCCC2	3.8% (inactive)
COCCn1c(C)c(C(=O)O)sc1=S	2.3% (inactive)
Cc1cccc(C(=O)NNC(=O)c2ccc(S(=O)(=O)N3CCOCC3)cc2)c1	-3.9% (inactive)
COc1ccc(OCCn2c(N)nc3ccccc32)cc1	3.4% (inactive)

Structure (SMILES)	displacement
CC(C)(C)c1ccc(C(CC(=O)O)NC(=O)Cc2ccccc2)cc1 (stereo not given)	1.2% (inactive)
CCOC(=O)c1nn(-c2cccc(OC)c2)c2nc(CC)c(C#N)c(=O)n12	12.2% (inactive)
Cc1cc(/C=C2\NC(=O)NC2=O)c(C)n1-c1ccc(N2CCOCC2)cc1	-9.1% (inactive)
Cc1oc2c(C)c3oc(=O)c(CC(=O)N[C@@H](CC(C)C)C(=O)N[C@@H](Cc4ccccc4)C(=O)O)c(C)c3cc2c1C	30.3% (inactive)
Cc1ccsc1C=Nc1ccc(O)cc1	55.3% (active)
Cn1c(Cc2csc(N)n2)nnc1SCC(=O)NC1CCCCC1	0.1% (inactive)
O=C(NCc1ccccc1)c1cc(-c2cccs2)on1	-1.2% (inactive)
COc1cccc(OCc2cc(C(=O)NC3CCOCC3)no2)c1	1.4% (inactive)
COc1ccc(C(CNC(=O)C(C)c2ccc3cc(OC)ccc3c2)N(C)C)cc1 (stereo not given)	5.2% (inactive)
O=C(Nc1ccc(Br)cc1)c1ccc(N2C(=O)C3CCCCC3C2=O)cc1 (stereo not given)	-1% (inactive)
Cc1cc(NS(=O)(=O)c2ccc(NC(=O)C(C)Oc3cc(C)c(Cl)c(C)c3)cc2)no1 (stereo not given)	0.9% (inactive)
Cc1cccc(C)c1NC(=O)C1CCCN1S(=O)(=O)c1ccc2c(c1)n(C)c(=O)c(=O)n2C (stereo not given)	2.2% (inactive)
O=[N+]([O-])c1cc(Br)c(O)c(C=Nc2ccc(N3CCOCC3)cc2)c1	41.8% (inactive)
COc1ccc(CCn2c(N)c(C(=O)NCc3ccco3)c3nc4ccccc4nc32)cc1	57.5% (active)
Oc1ccccc1/C=N/Nc1cccc2cccnc12	-2.4% (inactive)
CCOC(=O)C(C(=O)OCC)c1cc(Br)c2noc3c2c1C(=O)c1ccccc1-3	102% (active)
COC(=O)C(C(=O)OC)C(c1ccccc1)C(C(=O)c1ccccc1)[N+](=O)[O-] (stereo not given)	2% (inactive)
COc1cc([N+](=O)[O-])ccc1NC(=S)Nc1cccc(C(=O)O)c1	-2.6% (inactive)
Cc1c2cc(O)c(=O)cc-2oc2cc(O)c(O)cc12	70.1% (inactive) and 99.1% (inactive)
O=C(NCc1ccco1)/C(=C\c1ccc(F)cc1)NC(=O)c1ccco1	5.4% (inactive)
